Measured values as given in PubChem BioAssay AID624342 (National Center for Advancing Translational Sciences (NCATS), 2012).
Calls of active or inactive are those of the source. Calls follow the shape of the full dose curve.

Test: qHTS for Inducers of the Endoplasmic Reticulum Stress Response (ERSR) in Human Glioma: Hit Validation
Conditions: U87-MG GRP78 promoter luciferase reporter, 16 h
Description: Primary protein unfolding takes place for many diseases, including diabetes and hypoxia, , and triggers a reaction in the cells called ER stress response (ERSR). ). ERSR is designed as a repair mechanism, but ultimately leads to cell death via apoptosis if conditions triggering protein unfolding persist (1). The molecular clue to ERSR activation is the enhancement of the expression of key molecular chaperones, including the glucose regulated protein (GRP) 78. GRP78 is the main sensor for protein folding and the main actuator of the ERSR. In a collaboration between the Southern Research Institute and the NIH Chemical Genomics Center, a cell based screen was developed that reliably uses GRP78 as a sensor to identify small molecules as inducers of ERSR. In resting conditions, GRP78 binds proteins and acts as a natural repressor. Once unfolded proteins are present in the ER, GRP78 releases some of the repressors and binds to the unfolded proteins. The release of the repressors executes the ERSR program. Using a human glioma cell line in a miniaturized, luminescent format, a high-throughput screen was developed to identify actuators of the ERSR. In this assay, the hits identified from primary screen are re-run using the same protocol. NIH Chemical Genomics Center [NCGC] NIH Molecular Libraries Probe Centers Network [MLPCN] MLPCN Grant: DA031669 Assay Submitter (PI): Maurizio Grimaldi, Southern Research Institute (1) Soboloff, J. and S. A. Berger (2002). "Sustained ER Ca2+ depletion suppresses protein synthesis and induces activation-enhanced cell death in mast cells." J Biol Chem 277(16): 13812-20.
Stable transfected human glioma cell line, U87-MG, are dispensed at density 1000 cells/well into Greiner white solid bottom 1536-well assay plates. […] The assay plates will be incubated for 16 hours and developed by adding appropriate quantities of the Promega Bright Glo reagent. The plates will be incubated at room temperature for 10 minutes prior to being transferred into a ViewLux high-throughput CCD imager (PerkinElmer), wherein end-point measurements of luminescence are acquired.

Potency, active:
CC(=O)N1CCOc2cc(S(=O)(=O)Nc3c(C)cccc3C(C)C)c(Cl)cc21 30 µM, CC(C)Cc1nn2c(=O)cc(COC(=O)CNC(=O)c3ccc(C(C)(C)C)cc3)nc2s1 30 µM, Cc1ccc(-c2cc(NC(=O)C(C)Oc3ccc(C)c(C)c3)on2)cc1 (stereo not drawn) 30 µM
